Compound activity: PubChem, National Center for Advancing Translational Sciences (NCATS)
PNC assembly inh: perinucleolar compartment assembly inhibition; PC3M PTB-GFP, PNC prevalence imaging, 16 h; stronger effect = lower value; activity change (PNC), negative = inhibition, % at 10 µM; hit rate 3.1% among 140,000; AID 2417;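 active means readout at or below -70, meaning at least 70% loss of cells showing the perinucleolar compartment, a nuclear body marking cancer cells; inconclusive means readout between -30 and a set limit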
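Read-out is percentage of cells bearing a perinucleolar compartment, from automated 20x imaging of fixed, Hoechst-stained PC3M PTB-GFP cells. Cells were seeded 4 h, then exposed 16 h to compound (23 nl of library stock) in duplicate plates.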
HPGD inh: HPGD (human) dehydrogenase inhibition; Potency, µM, usual class: inhibitors; purified HPGD, NADH fluorescence kinetic, PGE2 substrate; P15428; hit rate 4.3% among 150,000; AID 894
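NADH formation kinetics: reaction with 30 uM PGE2 and 1 mM NAD+ (final), 20 nM enzyme, Tris-HCl pH 8 with Tween 20, after 15 min compound preincubation at room temperature. Fluorescence change, last versus first of five reads.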
ALDH1A1 block: ALDH1A1 (human) enzyme inhibition; P00352; Purified ALDH1A1, NADH fluorescence, propionaldehyde substrate; Potency, µM (series often up to 75.3 µM), usual class: inhibitors; hit rate 7.3% among 220,000; AID 1030
Target sequence (P00352 whole entry, looked up): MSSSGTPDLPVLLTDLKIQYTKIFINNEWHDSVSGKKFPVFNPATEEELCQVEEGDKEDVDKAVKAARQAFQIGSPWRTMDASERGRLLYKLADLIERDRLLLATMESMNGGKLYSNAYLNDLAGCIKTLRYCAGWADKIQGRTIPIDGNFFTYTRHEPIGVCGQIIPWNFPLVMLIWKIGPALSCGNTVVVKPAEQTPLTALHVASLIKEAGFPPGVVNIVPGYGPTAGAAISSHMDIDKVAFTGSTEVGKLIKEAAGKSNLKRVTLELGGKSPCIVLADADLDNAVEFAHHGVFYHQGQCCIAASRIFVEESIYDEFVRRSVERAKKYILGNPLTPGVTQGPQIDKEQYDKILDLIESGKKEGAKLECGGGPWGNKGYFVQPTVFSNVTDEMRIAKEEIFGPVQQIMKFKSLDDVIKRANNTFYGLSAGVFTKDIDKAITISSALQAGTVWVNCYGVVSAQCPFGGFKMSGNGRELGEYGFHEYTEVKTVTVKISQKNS
Each line names hits and unclear results; the compound was inactive in the other large screens. A selection: hits, their analogues and other compounds. The true share with any hit is near 11%. Unless noted, the call rests on the fitted dose curve; in most records, active means well fitted inhibition curve with a large enough effect (not every such curve was filed as active); inconclusive means small, poorly fitted or top-dose-only effect, or another doubt; inactive means no such curve, though single readings can be large or run the other way.

COc1cccc(CN(C(=O)Cn2nnc(-c3ccccc3F)n2)C(C(=O)NC(C)(C)C)c2ccncc2)c1 (centres undefined)	ALDH1A1 block 23.8µM (no result: PNC assembly inh, HPGD inh)
CCCc1cc(-c2n[nH]c(C(=O)OCC)c2-c2cscn2)c(O)cc1O	ALDH1A1 block 8.9µM
CC1(C)OC(=O)C(=CNc2ccccc2)C(=O)O1	ALDH1A1 block inconclusive
O=C1CC(NCc2ccco2)C(=O)N1CCc1ccccc1 (centres undefined)	none
COC(=O)C1=C(C)N(C)C(=S)NC1c1ccc(OC)cc1OC (centres undefined)	none (no result: PNC assembly inh, HPGD inh)
COCCCNC(=S)N1CCN(S(C)(=O)=O)CC1	PNC assembly inh inconclusive
O=C(c1cccc(S(=O)(=O)N2CCCCC2)c1)N1CCCCC1	PNC assembly inh inconclusive
COc1ccc(OCCSc2nc(-c3ccccc3)cc(=O)[nH]2)cc1	none (no result: PNC assembly inh, HPGD inh)
O=C(NCc1ccccc1Cl)c1ccc2c(c1)SC1=NS(=O)(=O)CCN12	ALDH1A1 block 4.5µM (no result: PNC assembly inh, HPGD inh)
O=S(=O)(Nc1cccc(-c2nc3cccnc3s2)c1)c1ccc2c(c1)OCCO2	ALDH1A1 block inconclusive
COc1ccc(Cl)cc1NC(=O)Cc1c(F)cccc1Cl	none
O=C(COC(=O)/C=C/c1ccc(Br)o1)Nc1ccccc1F	ALDH1A1 block 14.1µM (no result: PNC assembly inh, HPGD inh)
CCc1cc2c(=O)n(Cc3ccco3)c(SCC(=O)NC3CCS(=O)(=O)C3)nc2s1 (centres undefined)	ALDH1A1 block 10µM (no result: PNC assembly inh, HPGD inh)
O=C(/C=C/c1ccc(O)c(O)c1)O[C@H]1C[C@@](O)(C(=O)O)CC(O)C1O (some centres undefined)	none (no result: PNC assembly inh)
COc1ccc(OCCC(=O)Nc2cc(C)on2)cc1	ALDH1A1 block 22.4µM
CC(=O)OC[C@H]1O[C@@H](O/N=C/C[C@@H]2C=C[C@H](OC(C)=O)[C@@H](COC(C)=O)O2)[C@H](OC(C)=O)[C@@H](OC(C)=O)[C@@H]1OC(C)=O	none
Cc1cccc(OCc2nnc(SCC(=O)O)n2Cc2ccccc2)c1	none (no result: PNC assembly inh, HPGD inh)
CCc1nc(SCC(=O)N2CCN(c3ccccc3)CC2)c2c(=O)n(C)c(=O)n(C)c2n1	none (no result: PNC assembly inh, HPGD inh)
O=C1CCC(/C=C/c2ccccc2)=NN1Cc1ccc(F)cc1	none (no result: PNC assembly inh, HPGD inh)
Cc1nnc(C)n1/N=C/c1cccc(Oc2ccccc2)c1	none
N#C/C(=C\c1ccccc1OCc1ccc(C(=O)O)cc1)C(=O)Nc1ccc(O)cc1	ALDH1A1 block 5.62µM (no result: PNC assembly inh, HPGD inh)
O=C1C2C3C=CC(C3)C2C(=O)N1c1cccc(N2C(=O)C3C4C=CC(C4)C3C2=O)n1 (centres undefined)	PNC assembly inh -99
CCSc1nnc(NC(=O)CSc2nnc(CNC(=O)c3ccccc3F)o2)s1	PNC assembly inh -124, ALDH1A1 block inconclusive
O=C1NCC(COc2ccc(Cl)cc2)O1 (centres undefined)	none (no result: PNC assembly inh, HPGD inh)
CCCCCCCC[n+]1cccc(C(=O)N(CC)CC)c1	PNC assembly inh -123.8
Cc1ccc2nc(/C(C#N)=C\c3cc(O)ccc3[N+](=O)[O-])[nH]c2c1	none (no result: PNC assembly inh, HPGD inh)
COc1ccc(C2=C(Nc3ccccc3)c3ccccc3C2=O)cc1	PNC assembly inh inconclusive
CN(C1CCCCC1)S(=O)(=O)c1ccc2c(c1)c(=O)c(C(=O)NCCCN1CCCC1)cn2C	PNC assembly inh inconclusive
CCOC(=O)c1c(C)nc2c(c1-c1ccc(Cl)cc1)C(=O)CC(C)(C)C2	none (no result: HPGD inh)
COc1cc(CNC2CCCCCC2)cc(OC)c1	PNC assembly inh inconclusive
Cc1cc2ncn(/N=C/c3ccc(-c4ccccc4)o3)c2cc1C	HPGD inh inconclusive
Cc1occc1-c1nnc(SCCCC(=O)c2ccc(F)cc2)n1C	ALDH1A1 block inconclusive
CN(C)CCN(C)C(=O)c1ccc(-n2c(=O)c(=O)[nH]c3ccccc32)cc1	none (no result: PNC assembly inh)
CCOC(=O)C12CC1/C(=N/O)c1ccccc1O2 (centres undefined)	none (no result: PNC assembly inh)
Cc1cc(C)c2c(N)c(-c3nc4ccccc4[nH]3)sc2n1	none
Cc1nn(CCC(=O)NNC(=S)Nc2ccc([N+](=O)[O-])cc2)c(C)c1[N+](=O)[O-]	ALDH1A1 block 4.5µM (no result: PNC assembly inh, HPGD inh)
CC1(C)Cc2c(sc(NC(=O)c3ccccc3Cl)c2C(=O)O)CO1	none (no result: PNC assembly inh, HPGD inh)
CCOc1ccc(NC(=O)CSc2nnc(-c3ccccc3)n2N)cc1	none
Cn1cc(Br)c(C(=O)n2cc(Br)cn2)n1	none (no result: PNC assembly inh, HPGD inh)
COc1ccc(C(=O)c2coc3ccc(O)c(CN4CCCCC4)c23)cc1	ALDH1A1 block 12.6µM
NNC(=O)c1ccc(-c2ccccc2F)cc1	ALDH1A1 block 1.1µM (no result: PNC assembly inh, HPGD inh)
Cn1c(=S)[nH]c2[nH]c(=O)cnc2c1=O	none
COc1cc(/C=C(\C#N)c2nc3ccc(C)cc3[nH]2)c([N+](=O)[O-])cc1OC	none
COc1ccc(S(=O)(=O)N(C)CC(=O)Nc2c(F)cccc2F)cc1	PNC assembly inh -102.6, ALDH1A1 block inconclusive
COC(=O)c1ccc(/C=C(\C#N)C(=O)NC(C)c2ccccc2)cc1 (centres undefined)	PNC assembly inh -100, ALDH1A1 block inconclusive
CCn1nnnc1-c1ccc(OC)c(S(=O)(=O)Nc2ccc(OC)cc2)c1	ALDH1A1 block 0.112µM
COc1cc(/C=C/C(=O)N2CCCN(C(=O)/C=C/c3cc(OC)c(OC)c(OC)c3)CC2)cc(OC)c1OC	none (no result: PNC assembly inh, HPGD inh)
Cc1ccc(NC(=O)Cn2nc(C)c([N+](=O)[O-])c2C)cc1C	ALDH1A1 block 20µM (no result: PNC assembly inh, HPGD inh)
CC1CCCC(CC(=O)O)(CC(=O)O)C1 (centres undefined)	none (no result: PNC assembly inh, HPGD inh)
Cc1ccc(N2C(=O)CSCC2=O)cc1	PNC assembly inh inconclusive
